Drawing on the supplement of paper PMC10849652, this text covers log2 fold change for 35 targets.

About 7,900 targets were measured; listed, in parts, are those with a hit and a random draw of the rest. About 0.6% of all pairs of compound and target were hits.

Chain of UniProt Q8N684 (Q8N684 whole entry, looked up): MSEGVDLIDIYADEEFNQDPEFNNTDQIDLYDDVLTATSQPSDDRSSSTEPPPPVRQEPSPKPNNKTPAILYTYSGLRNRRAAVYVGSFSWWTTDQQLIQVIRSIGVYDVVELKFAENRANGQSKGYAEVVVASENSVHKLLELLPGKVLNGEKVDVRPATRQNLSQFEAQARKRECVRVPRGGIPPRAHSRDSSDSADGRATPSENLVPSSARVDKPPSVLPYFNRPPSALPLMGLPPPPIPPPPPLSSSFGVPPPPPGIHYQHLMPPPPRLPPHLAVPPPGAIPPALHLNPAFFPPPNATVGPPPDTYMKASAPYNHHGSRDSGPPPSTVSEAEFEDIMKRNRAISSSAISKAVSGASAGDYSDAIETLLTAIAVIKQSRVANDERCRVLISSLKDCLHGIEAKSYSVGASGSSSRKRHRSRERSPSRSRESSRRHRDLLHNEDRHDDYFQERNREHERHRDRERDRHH
Chain of UniProt O43405 (O43405 whole entry, looked up): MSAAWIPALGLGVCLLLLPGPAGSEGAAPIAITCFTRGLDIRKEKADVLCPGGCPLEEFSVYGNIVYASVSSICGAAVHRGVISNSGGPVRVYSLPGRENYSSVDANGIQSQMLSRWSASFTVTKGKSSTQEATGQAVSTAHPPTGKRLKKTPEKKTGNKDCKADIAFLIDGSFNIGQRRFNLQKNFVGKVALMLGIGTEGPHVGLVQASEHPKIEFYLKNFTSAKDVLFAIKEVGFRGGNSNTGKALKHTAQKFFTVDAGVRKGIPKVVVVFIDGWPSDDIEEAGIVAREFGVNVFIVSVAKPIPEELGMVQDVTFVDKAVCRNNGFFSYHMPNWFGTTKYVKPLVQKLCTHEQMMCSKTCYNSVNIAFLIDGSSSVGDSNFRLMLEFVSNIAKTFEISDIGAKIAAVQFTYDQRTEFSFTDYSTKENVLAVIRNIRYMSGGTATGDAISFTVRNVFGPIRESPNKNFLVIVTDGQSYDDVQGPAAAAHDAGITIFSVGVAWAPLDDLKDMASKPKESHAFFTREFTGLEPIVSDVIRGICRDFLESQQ
Chain of UniProt P41208 (P41208 whole entry, looked up): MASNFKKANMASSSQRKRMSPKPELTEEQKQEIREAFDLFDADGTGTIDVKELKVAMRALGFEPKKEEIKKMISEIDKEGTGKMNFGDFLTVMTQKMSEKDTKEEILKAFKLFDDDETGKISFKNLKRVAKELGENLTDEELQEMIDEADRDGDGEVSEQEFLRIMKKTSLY
Chain of UniProt O95273 (O95273 whole entry, looked up): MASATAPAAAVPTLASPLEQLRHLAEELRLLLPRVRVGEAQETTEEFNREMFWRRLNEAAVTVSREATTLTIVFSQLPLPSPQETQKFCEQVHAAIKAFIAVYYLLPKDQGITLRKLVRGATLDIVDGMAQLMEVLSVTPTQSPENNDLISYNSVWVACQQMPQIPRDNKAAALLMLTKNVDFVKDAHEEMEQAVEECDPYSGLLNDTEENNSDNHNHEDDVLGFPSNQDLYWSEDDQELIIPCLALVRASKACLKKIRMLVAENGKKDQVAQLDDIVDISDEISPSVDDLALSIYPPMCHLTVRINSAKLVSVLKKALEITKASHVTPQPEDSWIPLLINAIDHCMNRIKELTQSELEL
Chain of UniProt Q5JTJ3 (Q5JTJ3 whole entry, looked up): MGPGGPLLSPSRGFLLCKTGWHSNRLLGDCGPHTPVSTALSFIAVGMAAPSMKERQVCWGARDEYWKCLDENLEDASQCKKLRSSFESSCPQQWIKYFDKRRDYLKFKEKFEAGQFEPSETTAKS
Chain of UniProt P24863 (P24863 whole entry, looked up): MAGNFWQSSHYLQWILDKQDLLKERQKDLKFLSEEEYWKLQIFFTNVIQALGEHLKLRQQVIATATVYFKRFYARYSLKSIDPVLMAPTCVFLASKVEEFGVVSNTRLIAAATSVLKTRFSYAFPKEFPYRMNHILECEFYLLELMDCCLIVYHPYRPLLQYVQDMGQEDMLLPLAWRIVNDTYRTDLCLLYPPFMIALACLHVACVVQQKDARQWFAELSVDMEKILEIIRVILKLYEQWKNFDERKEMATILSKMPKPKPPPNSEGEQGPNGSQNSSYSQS
Chain of UniProt Q96GQ5 (Q96GQ5 whole entry, looked up): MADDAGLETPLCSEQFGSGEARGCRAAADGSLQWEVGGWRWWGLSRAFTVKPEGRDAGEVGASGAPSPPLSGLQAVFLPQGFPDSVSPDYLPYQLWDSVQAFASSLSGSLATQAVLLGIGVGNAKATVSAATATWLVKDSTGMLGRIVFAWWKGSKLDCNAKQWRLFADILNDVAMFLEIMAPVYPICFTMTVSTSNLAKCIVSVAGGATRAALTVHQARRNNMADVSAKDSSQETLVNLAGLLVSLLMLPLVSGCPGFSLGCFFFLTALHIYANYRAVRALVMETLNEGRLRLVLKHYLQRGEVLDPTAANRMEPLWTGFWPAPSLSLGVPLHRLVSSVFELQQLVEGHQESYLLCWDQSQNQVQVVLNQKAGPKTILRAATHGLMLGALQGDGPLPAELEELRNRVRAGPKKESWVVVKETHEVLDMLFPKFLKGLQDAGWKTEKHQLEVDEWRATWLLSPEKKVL
Chain of UniProt Q9UNS2 (Q9UNS2 whole entry, looked up): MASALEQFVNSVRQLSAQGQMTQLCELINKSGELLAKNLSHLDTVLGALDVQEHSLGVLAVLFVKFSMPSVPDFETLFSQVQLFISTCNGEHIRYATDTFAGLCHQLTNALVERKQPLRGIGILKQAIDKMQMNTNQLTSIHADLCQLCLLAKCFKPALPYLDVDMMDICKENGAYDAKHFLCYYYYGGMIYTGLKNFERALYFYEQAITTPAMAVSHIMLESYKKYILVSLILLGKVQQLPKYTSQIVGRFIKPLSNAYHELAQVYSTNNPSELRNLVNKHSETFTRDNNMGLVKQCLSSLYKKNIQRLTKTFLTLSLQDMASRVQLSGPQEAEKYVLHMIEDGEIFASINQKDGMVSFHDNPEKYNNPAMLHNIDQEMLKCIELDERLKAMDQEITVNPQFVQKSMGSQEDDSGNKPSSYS
Chain of UniProt P21127 (P21127 whole entry, looked up): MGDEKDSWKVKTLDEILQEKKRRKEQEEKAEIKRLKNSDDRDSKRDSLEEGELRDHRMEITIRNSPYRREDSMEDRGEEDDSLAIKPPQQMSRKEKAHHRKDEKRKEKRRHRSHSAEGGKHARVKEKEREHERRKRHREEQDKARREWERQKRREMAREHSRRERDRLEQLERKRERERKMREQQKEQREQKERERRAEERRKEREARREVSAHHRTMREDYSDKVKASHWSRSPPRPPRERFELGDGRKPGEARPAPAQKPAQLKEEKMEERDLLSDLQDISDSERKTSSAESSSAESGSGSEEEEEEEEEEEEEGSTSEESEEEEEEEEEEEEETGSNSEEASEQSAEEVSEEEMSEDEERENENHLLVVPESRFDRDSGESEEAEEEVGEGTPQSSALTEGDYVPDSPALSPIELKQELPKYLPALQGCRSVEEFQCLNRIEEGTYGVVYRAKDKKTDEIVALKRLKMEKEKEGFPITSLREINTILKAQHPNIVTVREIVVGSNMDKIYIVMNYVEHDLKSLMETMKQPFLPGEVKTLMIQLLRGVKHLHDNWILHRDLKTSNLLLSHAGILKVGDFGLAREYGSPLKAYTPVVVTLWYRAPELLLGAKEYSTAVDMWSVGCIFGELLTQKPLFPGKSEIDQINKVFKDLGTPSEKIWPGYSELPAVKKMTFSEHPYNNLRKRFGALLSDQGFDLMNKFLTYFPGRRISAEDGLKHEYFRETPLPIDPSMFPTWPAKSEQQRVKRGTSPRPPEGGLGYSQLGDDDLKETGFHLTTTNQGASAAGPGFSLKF
Chain of UniProt Q5RI15 (Q5RI15 whole entry, looked up): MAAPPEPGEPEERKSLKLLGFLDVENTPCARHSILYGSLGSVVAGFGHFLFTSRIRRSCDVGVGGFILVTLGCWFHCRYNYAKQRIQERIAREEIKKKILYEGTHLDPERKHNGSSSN
Chain of UniProt Q96G23 (Q96G23 whole entry, looked up): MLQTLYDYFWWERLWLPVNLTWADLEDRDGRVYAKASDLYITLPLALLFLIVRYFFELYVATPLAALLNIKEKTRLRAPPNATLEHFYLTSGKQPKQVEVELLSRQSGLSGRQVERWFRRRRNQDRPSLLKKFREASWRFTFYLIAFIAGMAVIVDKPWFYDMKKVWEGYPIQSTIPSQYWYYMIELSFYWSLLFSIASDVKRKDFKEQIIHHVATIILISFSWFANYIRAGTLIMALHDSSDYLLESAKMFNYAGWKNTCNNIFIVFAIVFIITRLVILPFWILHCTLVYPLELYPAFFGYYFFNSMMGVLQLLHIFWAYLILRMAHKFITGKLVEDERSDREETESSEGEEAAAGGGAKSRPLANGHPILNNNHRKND
Chain of UniProt Q9Y3X0 (Q9Y3X0 whole entry, looked up): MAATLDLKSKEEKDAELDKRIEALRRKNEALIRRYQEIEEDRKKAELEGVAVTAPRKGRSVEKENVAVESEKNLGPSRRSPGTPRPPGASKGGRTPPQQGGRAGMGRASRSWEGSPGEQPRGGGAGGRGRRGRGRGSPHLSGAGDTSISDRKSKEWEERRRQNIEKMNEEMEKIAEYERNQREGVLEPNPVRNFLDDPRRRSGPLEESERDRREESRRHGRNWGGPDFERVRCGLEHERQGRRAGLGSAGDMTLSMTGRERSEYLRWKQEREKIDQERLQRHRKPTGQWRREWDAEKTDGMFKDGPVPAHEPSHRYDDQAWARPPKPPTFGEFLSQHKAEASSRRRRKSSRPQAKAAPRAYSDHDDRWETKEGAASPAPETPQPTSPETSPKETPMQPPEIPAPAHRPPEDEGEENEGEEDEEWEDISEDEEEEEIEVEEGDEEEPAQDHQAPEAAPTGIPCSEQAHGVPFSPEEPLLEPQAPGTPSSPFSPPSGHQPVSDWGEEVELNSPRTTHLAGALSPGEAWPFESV
Chain of UniProt P09497 (P09497 whole entry, looked up): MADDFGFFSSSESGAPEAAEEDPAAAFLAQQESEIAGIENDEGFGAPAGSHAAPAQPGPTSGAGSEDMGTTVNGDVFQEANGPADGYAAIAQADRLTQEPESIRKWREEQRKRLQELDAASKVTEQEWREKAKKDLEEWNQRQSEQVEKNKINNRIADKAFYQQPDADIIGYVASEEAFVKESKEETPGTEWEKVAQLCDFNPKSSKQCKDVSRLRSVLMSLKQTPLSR

Compound in the first assay: C1=CC=C(C=C1)[C@H](COC2=CC3=C(C=C2)NC(=O)N3)NC(=O)C4=CC=CN(C4=O)CC5=CC(=C(C=C5)F)F
The assay can be described thus: log2 fold change, soluble protein after heating vs DMSO (PISA); higher = thermal stabilisation; K562 cells, 10 uM, 30 min; active = over 0.2 and 3.5 SD of the protein, either way, in both replicates (recomputed). A digest of the protocol: (§1)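 K562 cells at 2×10^6 cells/mL were treated with 10 μM compound for 30 min. Aliquots were heated for 3 min across 48°C-58°C, pooled, and extracted in PBS with 0.5% NP-40 at 4°C; soluble protein was the supernatant after 21,000xg for 90 min. Soluble protein was quantified by TMTpro 16plex LC-MS/MS with channel sums equalised, and reported as log2 fold change in thermal stability against DMSO controls, with values from duplicates.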
For CCDC167 (UniProt Q9P0B6), the log2 fold change was 0.153 (inactive).
As to CDC25B isoform 4 (UniProt P30305), the log2 fold change was 0.107 (inactive).
With CES2 isoform 4 (UniProt O00748), the log2 fold change is 0.041 (inactive).
Turning to CHST10 (UniProt O43529), the log2 fold change was 0.004 (inactive).
For the target COA6 isoform 2 (UniProt Q5JTJ3), the log2 fold change is 0.06 (inactive).
As to CDK11B (UniProt P21127), the log2 fold change is -0.05 (inactive).
As for CDKN1B (UniProt P46527), the log2 fold change was -0.009 (inactive).
Turning to COPS3 (UniProt Q9UNS2), the log2 fold change is 0.011 (inactive).
As to CAMK2G isoform 6 (UniProt Q13555), the log2 fold change is -0.017 (inactive).
As for CCDC9 (UniProt Q9Y3X0), the log2 fold change is -0.019 (inactive).
As for CLASP2 isoform 3 (UniProt O75122), the log2 fold change was -0.065 (inactive).
Take CREB3L2 (UniProt Q70SY1): the log2 fold change was 0.331 (inactive).
On the same count and under the same terms, the figure for CLTB (UniProt P09497) is 0.021 (inactive); for CDK5RAP1 (UniProt Q96SZ6) it is 0.056 (inactive); for CD55 isoform 7 (UniProt P08174) it is 0.026 (inactive).
Regarding COX20 isoform 2 (UniProt Q5RI15), the log2 fold change was 0.071 (inactive).
Regarding COX15 (UniProt Q7KZN9), the log2 fold change was -0.027 (inactive).
Consider CRMP1 isoform 2 (UniProt Q14194), for which the log2 fold change was -0.014 (inactive).
Take CPSF6 isoform 2 (UniProt Q16630): the log2 fold change was 0.036 (inactive).
Regarding CCNDBP1 (UniProt O95273), the log2 fold change was 0.023 (inactive).
As to CEP128 (UniProt Q6ZU80), the log2 fold change was -0.039 (inactive).
C16orf58 (UniProt Q96GQ5): the log2 fold change was 0.023 (inactive).
On to CPSF7 isoform 3 (UniProt Q8N684), for which the log2 fold change is 0.007 (inactive).
With CDK17 isoform 2 (UniProt Q00537), the log2 fold change is -0.095 (inactive).
Turning to CETN2 (UniProt P41208), the log2 fold change was 0.027 (inactive).
Regarding CLPTM1L (UniProt G5E9Z2), the log2 fold change is -0.22 (inactive).
Turning to CCNC (UniProt P24863), the log2 fold change was -0.139 (inactive).
Same read-out and setting: the figure for CNN3 (UniProt Q15417) is -0.015 (inactive).
Still for that read-out and setting: the result for COCH (UniProt O43405) reads 0.006 (inactive); that for CNOT4 isoform 9 (UniProt O95628), 0.009 (inactive); that for CDK1 (UniProt P06493), -0.019 (inactive).
In the case of CDK4 (UniProt P11802), the log2 fold change was 0.012 (inactive).
On to CHCHD1 (UniProt Q96BP2), for which the log2 fold change is 0.07 (inactive).
In the case of COPS8 (UniProt Q99627), the log2 fold change is 0.002 (inactive).
Take CERS2 (UniProt Q96G23): the log2 fold change was -0.033 (inactive).

Compound in a further assay: CC1=C(SC2=C1C(=N[C@H](C3=NN=C(N32)C)CC(=O)N)C4=CC=C(C=C4)Cl)C
Described as above. A digest of the protocol: as §1
For the target CCDC167 (UniProt Q9P0B6), the log2 fold change is -0.037 (inactive).
With CDC25B isoform 4 (UniProt P30305), the log2 fold change is 0.009 (inactive).
In the case of CES2 isoform 4 (UniProt O00748), the log2 fold change was -0.069 (inactive).
Take CHST10 (UniProt O43529): the log2 fold change was -0.064 (inactive).
With COA6 isoform 2 (UniProt Q5JTJ3), the log2 fold change is 0.08 (inactive).
For CDK11B (UniProt P21127), the log2 fold change was 0.015 (inactive).
CDKN1B (UniProt P46527): the log2 fold change is -0.029 (inactive).
In the case of COPS3 (UniProt Q9UNS2), the log2 fold change was 0.001 (inactive).
As to CAMK2G isoform 6 (UniProt Q13555), the log2 fold change was 0.054 (inactive).
Take CCDC9 (UniProt Q9Y3X0): the log2 fold change was -0.012 (inactive).
CLASP2 isoform 3 (UniProt O75122): the log2 fold change was 0.053 (inactive).
Still for that read-out and setting: the figure for CREB3L2 (UniProt Q70SY1) is -0.15 (inactive); for CLTB (UniProt P09497) it is -0.01 (inactive); for CDK5RAP1 (UniProt Q96SZ6) it is 0.029 (inactive).
Still for that read-out and setting: the figure for CD55 isoform 7 (UniProt P08174) is -0.058 (inactive); for COX20 isoform 2 (UniProt Q5RI15) it is 0.05 (inactive).
As for COX15 (UniProt Q7KZN9), the log2 fold change was 0.071 (inactive).
CRMP1 isoform 2 (UniProt Q14194): the log2 fold change is 0.074 (inactive).
Regarding CPSF6 isoform 2 (UniProt Q16630), the log2 fold change was -0.038 (inactive).
For the target CCNDBP1 (UniProt O95273), the log2 fold change was -0.118 (inactive).
In the case of CEP128 (UniProt Q6ZU80), the log2 fold change was 0.099 (inactive).
Take C16orf58 (UniProt Q96GQ5): the log2 fold change was 0.025 (inactive).
Same read-out and setting: the figure for CPSF7 isoform 3 (UniProt Q8N684) is 0.013 (inactive); for CDK17 isoform 2 (UniProt Q00537) it is -0.006 (inactive).
Turning to CETN2 (UniProt P41208), the log2 fold change was 0.046 (inactive).
Take CLPTM1L (UniProt G5E9Z2): the log2 fold change is 0.148 (inactive).
On the same count and under the same terms, the figure for CCNC (UniProt P24863) is -0.172 (inactive).
Same read-out and setting: the figure for CNN3 (UniProt Q15417) is 0.18 (inactive).
As to COCH (UniProt O43405), the log2 fold change is 0.061 (inactive).
Still for that read-out and setting: the result for CNOT4 isoform 9 (UniProt O95628) reads -0.09 (inactive).
On the same count and under the same terms, the figure for CDK1 (UniProt P06493) is 0.036 (inactive).
Take CDK4 (UniProt P11802): the log2 fold change is 0.128 (inactive).
Regarding CHCHD1 (UniProt Q96BP2), the log2 fold change is -0.056 (inactive).
Turning to COPS8 (UniProt Q99627), the log2 fold change is 0.086 (inactive).
For CERS2 (UniProt Q96G23), the log2 fold change is 0.035 (inactive).
